# IMPase inh: cell-permeable inhibitors of inositol monophosphatase (IMPase); inhibition (IP1 accumulation), % at 46.1 µM; AID 901; 120,000 tested, under 10 active; P97697; CHO-M1 cells, IP1 accumulation, HTRF TR-FRET ratio; active means well fitted curve in the direction sought with a large enough effect in the signal ratio, not every such curve was filed as active; inconclusive means small, poorly fitted or top-dose-only effect, or a change in a side signal; inactive means no such curve, though single readings can be large or run the other way; the % refers to the signal ratio;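 further: cells stimulated with carbachol in lithium chloride buffer; plate controls were DMSO basal wells for no effect and reference inhibitor wells for full effect; higher means more IMPase inhibition seen as more IP1 and lower FRET ratio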
# Target sequence (P97697 whole entry, looked up): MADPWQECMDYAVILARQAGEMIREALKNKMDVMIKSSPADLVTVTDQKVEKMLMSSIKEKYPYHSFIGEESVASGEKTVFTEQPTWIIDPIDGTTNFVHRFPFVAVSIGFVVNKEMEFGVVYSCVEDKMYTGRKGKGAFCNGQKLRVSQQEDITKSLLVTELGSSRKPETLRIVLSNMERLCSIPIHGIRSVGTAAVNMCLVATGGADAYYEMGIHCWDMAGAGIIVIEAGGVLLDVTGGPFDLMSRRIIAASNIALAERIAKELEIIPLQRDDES
#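 Cellular IMPase inhibition is scored as a rise in cytosolic IP1, detected by competitive TR-FRET between d2-labelled IP1 and a europium anti-IP1 antibody. M1-expressing CHO cells were stimulated with carbachol for 30 min at 37C, with lithium (50 mM LiCl) present in the buffer.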
# KinaseGlo FLuc: counter-screen: inhibitors of Kinase-Glo firefly luciferase; Q27757; AID 1379; hit rate 0.28% among 200,000; Kinase-Glo luciferase, ATP luminescence, 8 min; Potency, µM (highest dose often 38.3 µM), for inactives: top-dose activity change, negative = inhibition, usual class: inhibitors; active means well fitted inhibition curve with a large enough effect; inconclusive means small, poorly fitted or top-dose-only effect; further: potency means the concentration at half of the fitted maximal effect; nearly all actives have a fitted effect of over 60% in size
#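 Compounds were added to a substrate mix at pH 7.2 (50 mM imidazole, 10 uM ATP, within the enzyme's linear range), followed by Kinase-Glo detection reagent; luminescence was measured after 8 minutes at ambient temperature.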
# LMNA splice mod: modulators of lamin A splicing | HeLa LMNA splicing GFP/RFP minigene ratio, 48 h | hit rate 0.01% among 200,000 | Potency, µM (titrated, usually from 46.1 µM), inactives show at the highest dose ratio change, negative = inhibition, most hits filed as inhibitors; active means well fitted inhibition curve with a large enough effect in the signal ratio, with a control signal flat, not every such curve was filed as active; inconclusive means small, poorly fitted or top-dose-only effect, or effect the other way, or a change in a side signal; the % refers to the signal ratio; further: potency means the concentration at half of the fitted maximal effect
#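 Read-out is the ratio of GFP to DsRed2 object intensity, acquired by 488 nm laser-scanning cytometry on HeLa lamin A-EGFP minigene reporter cells. Compound incubation 48 hrs at 37 °C in Opti-MEM with 2% FBS; DMSO 0.5% final.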
# PNC assembly inh: blocks assembly of the perinucleolar compartment | PC3M PTB-GFP, PNC prevalence imaging, 16 h; active compounds read low | activity change (PNC), negative = inhibition, % at 10 µM | hit rate 3.1% among 140,000;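 active means readout at or below -70, meaning at least 70% loss of cells showing the perinucleolar compartment, a nuclear body marking cancer cells; inconclusive means readout between -30 and a set limit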;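 further: plate controls were DMSO wells for no effect and camptothecin positive control wells for full effect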
#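 PC3M cells stably expressing PTB-GFP, 750–1000 cells/well, treated 16 h at 37 °C with compound (23 nl of library stock), in duplicate. After paraformaldehyde fixation and Hoechst stain, imaged at 20x; PNC prevalence scored by image analysis.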
# HPGD inh: inhibitors of human 15-hydroxyprostaglandin dehydrogenase (HPGD); P15428; purified HPGD, NADH fluorescence kinetic, PGE2 substrate; Potency, µM, for the others: at the highest dose activity change, negative = inhibition, actives largely listed as inhibitors; hit rate 4.3% among 150,000; AID 894; further: potency means the concentration at half of the fitted maximal effect
# Target sequence (P15428 whole entry, looked up): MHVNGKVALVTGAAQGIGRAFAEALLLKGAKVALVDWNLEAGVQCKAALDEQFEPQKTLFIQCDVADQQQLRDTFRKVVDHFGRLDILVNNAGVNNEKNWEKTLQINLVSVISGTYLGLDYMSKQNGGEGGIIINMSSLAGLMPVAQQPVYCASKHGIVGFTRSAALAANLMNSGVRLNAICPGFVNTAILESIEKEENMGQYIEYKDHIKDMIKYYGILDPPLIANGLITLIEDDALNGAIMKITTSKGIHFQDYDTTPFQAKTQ
#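 20 nM HPGD preincubated 15 min at room temperature with compound in 50 mM Tris-HCl pH 8, 0.01% Tween 20. Started with 1 mM NAD+ and 30 uM prostaglandin E2; NADH fluorescence (360/450 nm) read 5 times over 30-s intervals, last minus first.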
# ALDH1A1 block: blocks purified human ALDH1A1 activity; P00352; Purified ALDH1A1, NADH fluorescence, propionaldehyde substrate; Potency, µM (doses to about 75.3 µM), for the others: top-dose activity, negative = inhibition, usual class: inhibitors; hit rate 7.3% among 220,000; AID 1030;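 further: potency means the concentration at half of the fitted maximal effect; plate controls were no enzyme wells and a reference inhibitor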
# Active calls of the source: *; ? = inconclusive; nt = not tested or not shown; [ ] = remark or other dose. An excerpt weighted towards active compounds, which were near 10% of everything screened. Unless noted, the call rests on the fitted dose curve; in most records, active means well fitted inhibition curve with a large enough effect (not every such curve was filed as active); inconclusive means small, poorly fitted or top-dose-only effect, or another doubt; inactive means no such curve, though single readings can be large or run the other way. Unless noted, on the % scale 0 is the no-effect control and ±100 the full control effect.
SMILES,IMPase inh,KinaseGlo FLuc,LMNA splice mod,PNC assembly inh,HPGD inh,ALDH1A1 block
Cc1cc(/C=N/NC(=O)C(=O)NCc2ccccn2)c(C)n1-c1ccccc1,nt,-13.6%,-1.0%,21.8,2.0%,11.2µM*
CCCOc1ccc(C2NC(=S)NC(c3ccccc3)=C2C(=O)Nc2ccc(C)cc2)cc1OC (centres undefined),-7.8,0.6%,-4.2%,?,-10.4%,0.355µM*
O=C(C(=O)N1CCN(C(=O)c2ccco2)CC1)c1c[nH]c2ccccc12,nt,1.1%,11.1%[9.22 µM],nt,nt,1.7%
N#CCCn1cnc2c1NC=NC2Cl (centres undefined),nt,0.0%,nt,nt,-5.4%,-4.2%
Cn1cc(-c2nnnn2-c2ccccc2)c(=O)c2ccccc21,1.9,-1.1%,7.8%,30.4,-12.2%,7.08µM*
COc1cccc(CNC(=O)Cn2c(=O)nc(-c3ccccc3F)c3cc(Cl)ccc32)c1,nt,nt,-7.4%[46 µM],nt,nt,nt
O=C1CCC/C1=C/Nc1ccc(Cl)cc1,nt,-3.0%,nt,nt,nt,-4.8%
CCOC(=O)C1CCCN(CC(=O)Nc2cc(C)cc(C)c2)C1 (centres undefined),nt,-3.1%,9.1%[9.22 µM],nt,nt,2.9%
COc1ccc(NC(=S)NCc2ccco2)cc1,-1.0,-6.7%,10.7%,-18.8,-28.4%,-0.7%
Cc1csc(=N)n1CC(=O)N1CCc2ccccc21,0.0,-3.3%,-0.9%,-14.6,-4.2%,25.1µM*
CCOC(=O)c1c(NC(=O)Cc2cccs2)sc(C(=O)NC2CCCC2)c1C,1.9,0.8%,8.3%,-19.3,-1.1%,14.3%
COc1ccc(-n2c(=O)c(-c3cccs3)nc3cnc(N4CCN(C)CC4)nc32)cc1,nt,nt,-11.0%,nt,nt,0.8%
CC(C)OC(=O)[C@@H]1CC[C@H](C)[C@@H](CCC[C@@H]2CC=C[C@H](CC#N)O2)O1,nt,-1.4%,nt,nt,-9.3%,9.1%
O=C(CCBr)N1CCN(C(=O)CCBr)CC1,nt,-5.5%,?,nt,?,0.891µM*
CCNc1nc(Oc2ccc(=O)[nH]n2)nc(N2CCOCC2)n1,1.7,2.5%,5.1%,?,1.6%,7.2%
CC1Cc2ccccc2N1C(=O)CSc1nnc(Cn2nnc3ccccc32)n1C (centres undefined),4.9,-0.1%,?,-12.9,-6.9%,10µM*
Cc1ccccc1-c1nnc(SCC(=O)N2CCCCC2)o1,2.7,nt,nt,nt,nt,nt
COc1cccc(Cn2c(-c3nonc3N)nc3ccccc32)c1,14.9,-1.6%,14.7%,-111.4*,-15.4%,-12.9%
COC(=O)c1c(NC(=O)c2ccco2)sc(C(=O)N2CCCC2)c1C,3.0,10.7%,-3.3%,-18.2,17.8µM*,14.1µM*
O=C(CSc1nc2ccccc2n1S(=O)(=O)c1cccc([N+](=O)[O-])c1)NCCc1ccccc1,nt,2.0%,-1.7%,-113.4*,?,5.8%
CCOC(=O)CSc1nc2cc(C(=O)N3CCCC3)ccc2c(=O)n1Cc1ccccc1,8.6,-4.1%,-3.0%,23.9,-4.9%,25.1µM*
CCOc1ccc(NC(=S)N(Cc2ccc(N(C)C)cc2)Cc2ccco2)cc1,2.8,-1.5%,-22.6%,30.4,-14.2%,8.91µM*
COc1ccccc1NS(=O)(=O)c1cc(NC(=O)Nc2ccccc2)ccc1N1CCCCC1,nt,-6.5%,?,18.1,25.1µM*,17.8µM*
O=C(CCCc1nc2ccccc2s1)Nc1nccs1,7.8,0.8%,5.8%,6.5,-20.7%,-9.3%
Cc1ccc(CNc2ncnc3c2c(-c2ccccc2)cn3-c2cccc(Cl)c2)cc1,nt,nt,-16.3%[46 µM],nt,nt,nt
CCCCNC(=O)Cn1cnc2c(cnn2-c2ccc(C)c(C)c2)c1=O,1.1,-2.7%,?,-2.0,-25.1%,15.8%
CCCCC(=O)Nc1ccc(C(=O)N2CCN(C)CC2)cc1,-1.1,-4.8%,-8.5%,22.9,14.1µM*,?
O=C1CCCC/C1=C\Nc1ccc(O)cc1,18.7,-12.5%,-26.2%,-116.6*,-23.2%,14.1µM*

# From PubChem
